Among all 220,000 compounds or so, about 8,200 (3.7%) were called active. This is one part of a sample in which actives are shown more often than they occur.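 How the source made its calls: active means compounds that reduced the stress-induced luciferase reporter signal by more than about 70% of percent inhibition (limit read from the data); inactive means the rest.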
Assay: inhibitors of CHOP promoter induction, primary screen, cell-based, unfolded protein response, luciferase reporter (AID 2732);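 further: 0% = tunicamycin plus vehicle and 100% = wells without tunicamycin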
Conditions: CHO-K1 CHOP-promoter luciferase, tunicamycin-induced, 15-18 h; at 10 µM; active compounds read high

inhibition, active:
O=C1C=C(c2ccc(Cl)cc2)C(=O)N1Nc1ccccc1 108%
CCOC(=O)/C(=C\c1ccc([N+](=O)[O-])cc1)C(=O)c1cc(C(C)=O)c(Nc2ccccc2)s1 112%
Cc1ccc(C2=NN(C)c3nc4ccccc4n3C2)cc1 86.3%
CCOC(=O)C1=C(c2ccc(OC)cc2)C(=O)c2ccccc2C1=O 102%
C=C(C)C(=O)O[C@H]1C/C(C)=C\C(=O)/C=C(\C)[C@H](O)[C@@H]2OC(=O)C(=C)[C@@H]21 107%
Cc1cc(Oc2ccc(Cl)cc2)nc(SCC(=O)c2ccccc2)n1 70.2%
O=c1c(Cl)c(NCc2ccc(F)cc2Cl)cnn1C12CC3CC(CC(C3)C1)C2 78.6%
O=S(=O)(c1ccc(F)cc1)N1CCN(Cc2ccccc2C(F)(F)F)CC1 88%
CC(=O)/C(=N\Nc1ccc(Cl)cc1Cl)Sc1cccc2cccnc12 93.6%
CCOC(=O)c1ccc2c(c1)nc(SCC(=O)NC(C)C)n2CC 76%
C=C(C)COc1ccc(-c2n[nH]c(C)c2-c2ccccc2)c(O)c1 112%
CSc1ccc(S(=O)(=O)Nc2cccc(F)c2)cc1 74.6%
Cc1cc(C)cc(OCC(=O)Nc2nc3ccc([N+](=O)[O-])cc3s2)c1 89.4%
Fc1c(F)c(C(F)(F)F)c(F)c(F)c1N1CCN(c2ccc3nnc(C(F)(F)F)n3n2)CC1 72.7%
CCC1C(C#N)=C(SC)NC2=C1C(=O)CC(C)(C)C2 (stereo not given) 73.6%
N#Cc1ccc(C(=O)Nc2nc(-c3cccs3)c(C(=O)C(F)(F)F)s2)cc1 74.7%
CC(C)=CCc1c(O)c(CC=C(C)C)c2occ(-c3ccc(O)cc3)c(=O)c2c1O 104%
COC(=O)c1c(C)[nH]c(C(=O)/C=C/c2ccc(Cl)cc2)c1C 85%
Cc1ccc(N2C(=O)CC(Nc3cccc4ccccc34)C2=O)cc1 (stereo not given) 74.7%
CCCc1ccc(OCc2ccc(C(=O)N/N=C/c3cccc([N+](=O)[O-])c3)o2)c(OC)c1 85.8%
Cc1ccc(-c2csc(-c3c[nH]c4ccccc34)n2)cc1 98.1%
Clc1cccc(CN2COc3c(cc(Cl)c4cccnc34)C2)c1 108%

inhibition, inactive:
FC(F)(F)c1nc(-c2ccccc2)ncc1-c1nnnn1-c1ccccc1 49.3%
COc1ccc(OC(C)C(=O)NCCc2nc3ccccc3[nH]2)cc1 (stereo not given) 12.8%
O=C(O)c1ccc(NC(=O)c2cccs2)cc1 28.8%
CC1=CC2=NC(=O)/C(=C/c3coc4ccccc4c3=O)C(=N)N2O1 10%
CC(C)(C)c1cc(NC(=O)NN2CCOCC2)nn1-c1c(Cl)cc(Cl)cc1Cl 11.2%
CN(CC(=O)Nc1ccc(F)cc1)CC(=O)Nc1ccc(Cl)c(S(=O)(=O)N2CCOCC2)c1 -2.81%
CCOc1cc(/C=N/O)cc(Br)c1OC 23.6%
COc1cc(OC)nc(S(C)(=O)=O)n1 -18.2%
Cc1cc2nnc(SCC(=O)N3CCN(c4ccccc4)CC3)n2c(N)n1 23.7%
Cc1ccccc1NC(=O)CN1C(=O)N/C(=C\c2cccn2-c2cccc(C(=O)O)c2)C1=O 1.36%
CCn1cc(C(=O)NCc2ccc3c(c2)OCO3)c2cc(OC)c(OC)cc2c1=O 33.4%
NC(=O)COc1ccc(NC(=O)c2ccccc2-c2ccccc2)cc1 6.67%
COc1cc(/C=N\Nc2nc(-c3cccs3)c(NC(C)=O)s2)ccc1O -7.52%
Cc1cc(C(=O)Cn2cnc3cc([N+](=O)[O-])ccc3c2=O)c(C)n1CC1CCCO1 (stereo not given) -28%
C=CC1C(OC2OC(CO)C(O)C(O)C2O)OC=C(C(=O)OC)C1CC1CC(=O)CC(CC(=O)CCc2ccc(O)cc2)O1 (stereo not given) 7.57%
O=C(Nc1ccc(Cl)cc1)/C(=C1\CCCN1)[N+](=O)[O-] -6.93%
COC(=O)c1c(C)oc(C)c1S(=O)(=O)NCc1ccc(Cl)cc1 30.1%
NNC(=O)c1oc2nc(-c3ccccc3)cc(-c3ccco3)c2c1N -41.2%
Cc1[nH]n(-c2ccccc2)c(=O)c1/C=N/NC(=O)c1ccoc1C 51.5%
Cc1ccc(-c2nn(-c3ccccc3)cc2C(=O)Nc2cccc(S(=O)(=O)N3CCOCC3)c2)cc1 40%
CC(C)CCn1c(CN(C)Cc2ccccc2)nc2c1c(=O)n(C)c(=O)n2C 16%
Cc1ccc(/C=N/NC(=S)Nc2cccc(S(=O)(=O)N(C)C)c2)o1 36%
CC(Nc1nc(N2CCOCC2)nc2ccccc12)c1ccccc1 (stereo not given) 16.9%
O=C(Nc1nnc(CCN2CCCCC2)s1)c1cccc(Cl)c1 6.02%
Cn1cnc(S(=O)(=O)Nc2ccc3c(c2)OCCO3)c1 26.2%
CCN(CC)c1ccc(NC(=O)C2CCC(CNc3c(N4CCCC4)c(=O)c3=O)CC2)c(C)c1 (stereo not given) -9.36%
COc1ccc(NC(=O)c2cn(-c3ccccc3)nc2SC)cc1 14.6%
Cc1nc(-c2ccccc2)sc1-c1nnc(C2CC2)o1 -9.64%
CC(=O)N1N=C(c2ccncc2)OC1(Cc1ccccc1)Cc1ccccc1 -11.2%
Cc1ccc(/C=N/NC(=O)CSc2ccccn2)o1 -0.26%
Cc1coc2cc3oc(=O)c(CCC(=O)O)c(C)c3cc12 -3.28%
Cc1c(NC(=O)CN2C(=O)C(=O)N(Cc3ccccc3)C2=O)c(=O)n(-c2ccccc2)n1C -4.43%
O=C(Nc1ccccc1)O/N=C1\CCCCC1c1ccc([N+](=O)[O-])cc1[N+](=O)[O-] (stereo not given) 22.1%
COC(=O)c1cc(N2CCNCC2)nc2ccccc12 19.8%
Cc1ccccc1Nc1c(-c2ccccc2)nc2ncccn12 1.44%
CCCc1nc2ccccc2c(C(=O)OCc2nnc(-c3cc(OC)c(OC)c(OC)c3)o2)c1CC 58%
CC(C)c1c(O)nc(SCCOc2ccc(Cl)cc2)[nH]c1=O 4.19%
O=C(Nc1ccc(-c2csc(Nc3cccc(C(F)(F)F)c3)n2)cc1)c1cccc(C(F)(F)F)c1 21.4%
O=C(COC(=O)c1n[nH]c2ccccc12)NCc1ccccc1 38.6%
Cn1cc(Cl)c(C(=O)NNC(=S)Nc2cccc(Cl)c2)n1 9.14%
O=C(CCC(=O)OCc1ccc(Cl)cc1)Nc1ccccc1 0.59%
CS(=O)(=O)c1sc(C(=O)NC(=S)Nc2ccc(OC(F)(F)F)cc2)c2c1C=CCC2 -21.9%
CCOC(=O)c1cnc(SCc2nc(N)nc(Nc3ccc(OC)cc3)n2)nc1N 27.6%
CCc1nnc(NC(=O)c2cccc(S(=O)(=O)N(C)c3ccc(OC)cc3)c2)s1 28.5%
Cn1c(=O)c2c(-c3cccc(Br)c3)c(C#N)c(N)nc2n(C)c1=O 3.49%
CC(=O)Nc1ccc(/C=N/NC(=O)c2cccs2)cc1 -21.6%
CN(C)C(=O)c1coc2nc3ccccc3nc12 20.5%
O=C(NCc1cc(C(F)(F)F)cc(C(F)(F)F)c1)C1CC(c2cccc(F)c2)=NO1 (stereo not given) 20.1%
Cc1cc(=O)oc2c(C(=O)c3ccccc3)c(OCC(N)=O)ccc12 6.93%
COc1ccc(/C=N/NS(=O)(=O)c2ccc(NC(C)=O)cc2)cc1 1.32%
O=C(N/N=C/c1cccc2cccnc12)[C@H]1C[C@@H]1c1ccccc1 52.4%
CCc1nc2sc(C(=O)O)c(N)c2c2c1CCCC2 3.45%
CCCN(CCC)S(=O)(=O)c1ccc(C(=O)NNC(=O)c2cc(OC)c(OC)c(OC)c2)cc1 2.06%
Cn1c2ccccc2c2cc(/C=C(\NC(=O)c3ccccc3)C(=O)NCC(=O)O)ccc21 -15.8%
Cc1ccc(SCCC(=O)Nc2cc(C)on2)cc1 20.7%
COC(=O)c1ccc(C2C(Oc3ccccc3C)C(=O)N2CCc2ccc(OC)c(OC)c2)cc1 (stereo not given) 18.6%
O=C(COc1ccc(/C=N/NC(=O)c2ccc(O)cc2)cc1)Nc1ccc([N+](=O)[O-])cc1 0.44%
COc1ccc(NS(=O)(=O)c2ccc(NC(=O)C(C)(C(F)(F)F)C(F)(F)F)cc2)nn1 -4.95%
N/C(=N\S(=O)(=O)c1ccc(Cl)cc1)N1CCOCC1 13.5%
CCOC(=O)c1[nH]cnc1C(=O)Nc1ccccc1C -6.79%
CCc1nc(C)ccc1OCC(=O)N(CC)CC 18.9%
NCCCCCC(=O)N/N=C/c1ccc2nccnc2c1 16.6%
COc1ccccc1C1C2=C(COC2=O)Nc2cc3c(cc21)OCO3 (stereo not given) 23.1%
FC(F)(F)c1ccnc(Oc2ccc(C3=NCCS3)cc2)c1 1.85%
Cn1nc(C(F)(F)F)cc1-c1ccc(/C=C(\C#N)C(=O)c2cccc(C(F)(F)F)c2)s1 -6.02%
CC(C)C[C@H](CO)Nc1nc(N(C)c2cccc(Cl)c2)c2ncn(C(C)C)c2n1 21.8%
CCC(=O)N1CCCc2ccccc21 -4.19%
O=C(CNC(=O)c1cc(=O)[nH]c2ccccc12)Nc1ccc(F)c(F)c1 -18.5%
CCCOc1ccc(-c2nc(N)n[nH]2)cc1 20.8%
COc1ccc(NC(=O)CCN2C(=O)/C(=C/c3ccc4c(c3)OCO4)SC2=S)cc1 -8.39%
CCOC(=O)c1c(C2CC2)csc1NC(=O)CSCc1c(C)noc1C 50.5%
Cc1[nH]n(C)c(=O)c1C(=O)c1c(-c2c(Cl)cccc2Cl)noc1C -56.3%
NNC(=O)COc1ccc(C2SCCS2)cc1 18.6%

From PubChem BioAssay AID2732 (Emory University Molecular Libraries Screening Center, 2010)
